3CLpro inhibitor: SARS-CoV 3CLpro protease inhibition | AID 1706 | recombinant SARS-CoV 3CLpro, quenched FRET peptide cleavage | actives 0.14% (n = 290,000) | inhibition, % at 6 µM; in the data active = inhibition above about 12%
PrP UTR inh: inhibition of PrP 5' UTR reporter expression. cell-based PrP 5' UTR mRNA reporter, plate reader. inhibition, % (test concentration not listed). actives 0.35% (n = 340,000); in the data active = inhibition above about 52%
DUSP3 inh: blocks human VHR1 dual specificity phosphatase; P51452; inhibition, % at 13.3 µM; actives 0.52% (n = 290,000); AID 1654; recombinant VHR phosphatase, pNPP absorbance; in the data active = inhibition above about 50%
Target sequence (P51452 whole entry, looked up): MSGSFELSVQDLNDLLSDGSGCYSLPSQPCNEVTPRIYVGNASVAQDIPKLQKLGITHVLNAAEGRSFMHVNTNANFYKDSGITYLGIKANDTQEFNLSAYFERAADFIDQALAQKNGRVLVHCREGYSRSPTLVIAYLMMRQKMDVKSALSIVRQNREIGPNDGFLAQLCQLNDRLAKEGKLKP
Mtb hypoxia rep: inhibitors of hypoxia-regulated fluorescent reporter in Mycobacterium tuberculosis | M. tuberculosis hypoxia-regulated fluorescent reporter, fluorescence | fluorescence inhibition, % (concentration not given with the values) | actives 0.1% (n = 300,000); in the data active = fluorescence inhibition mostly above about 23%, no sharp cut-off; inactive = mostly below about 17%
MazEF act: MazEF (E. coli) toxin RNase activation; P0AE70; FAM/BHQ RNA-DNA oligo cleavage fluorescence, 5 h; activation, % at 20 µM; actives 0.32% (n = 350,000); in the data active = activation above about 50%
Target sequence (P0AE70 whole entry, looked up): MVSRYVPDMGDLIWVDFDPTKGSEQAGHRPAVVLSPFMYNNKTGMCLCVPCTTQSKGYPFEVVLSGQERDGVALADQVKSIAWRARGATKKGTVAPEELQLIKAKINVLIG
PrPC surface inh: inhibitors of human cell surface prion protein PrPC | P04156 | TR-FRET read-out | inhibition, % at 13.8 µM | actives 0.43% (n = 370,000) | AID 720596; in the data active = inhibition above about 24%
Large screens that a line does not name were inactive. This is a sample that favours compounds with a hit; in the whole collection about 1.5% have one here.

COc1cc(C=O)c(Br)cc1OCC(=O)NCCc1ccccc1	none
O=C1c2ccccc2C(=O)N1CCSc1ccccc1	DUSP3 inh 55 (no result: PrPC surface inh)
O=c1c(-c2c(O)cc(O)c3c2OC(c2ccc(O)cc2)CC3)c(-c2ccc(O)cc2)oc2cc(O)cc(O)c12 (stereo unspecified)	none (no result: 3CLpro inhibitor, PrP UTR inh, DUSP3 inh, MazEF act, PrPC surface inh)
COc1ccc(NC(=O)N2CCN(S(=O)(=O)c3ccc(F)cc3)CC2)c(OC)c1	none
CC(C)(C)c1ccc(-c2csc(NNC3=NCCCCC3)n2)cc1	DUSP3 inh 55
CCOC(=O)CSC1=NC(=O)/C(=C\c2ccc(OC(C)=O)cc2)S1	MazEF act 65
COC(=O)c1cc(C)sc1NC(=O)C1C2C=CC(CC2)C1C(=O)O (stereo unspecified)	none
COc1cc2c(C(=O)O)c(C)n(-c3ccccc3)c2c2ccccc12	none
O=C(Cc1ccccc1[N+](=O)[O-])NNC(=O)Nc1ccc2c(c1)OCO2	DUSP3 inh 50
Cc1cc(C(N)=O)c2ccccc2n1	none
CCCCC(=O)NN=Cc1ccc(-c2ccc([N+](=O)[O-])cc2)o1	none (no result: 3CLpro inhibitor, PrP UTR inh, DUSP3 inh, MazEF act, PrPC surface inh)
COC(=O)C1=C(c2ccc(S(C)(=O)=O)cc2)CC2CCC1N2C(=O)NCc1ccco1 (stereo unspecified)	none (no result: 3CLpro inhibitor, PrP UTR inh, DUSP3 inh, MazEF act, PrPC surface inh)
CCOc1ccc(C2C(=C(O)c3ccc(OC)c(OC)c3)C(=O)C(=O)N2c2cc(C)on2)cc1OC (stereo unspecified)	none (no result: 3CLpro inhibitor, PrP UTR inh, DUSP3 inh, MazEF act, PrPC surface inh)
COc1ccccc1C(CNC(=O)CN1C(=O)NC(C)(c2ccc3ccccc3c2)C1=O)N1CCCC1 (stereo unspecified)	Mtb hypoxia rep 30 (no result: 3CLpro inhibitor, DUSP3 inh)
C=C1C(=O)O[C@H]2C[C@@H](C)[C@@H]3C=CC(=O)[C@@]3(C)C[C@H]12	PrPC surface inh 26 (no result: 3CLpro inhibitor, PrP UTR inh, Mtb hypoxia rep)
CCn1cc(CNC(=O)c2ccc(C)s2)cn1	DUSP3 inh 57
Cc1cc(C2C(C#N)=C(N)OC3=C2C(=O)CCC3)c(C)s1 (stereo unspecified)	none (no result: Mtb hypoxia rep)
CCc1nc(N2CCN(C(C)=O)CC2)c2c3c(sc2n1)CC(C(C)(C)C)CC3 (stereo unspecified)	none
CC(C)CNS(=O)(=O)c1ccc(CCC(=O)NC2CCCC2)cc1	DUSP3 inh 52
Cc1ccc(N=Cc2sc(O)c3ccccc23)c(C)c1	MazEF act 691
Cc1ccc2[nH]c3c(N4CCN(Cc5ccc6c(c5)OCO6)CC4)ncnc3c2c1	none (no result: PrP UTR inh, MazEF act)
COc1cc(C2C(C#N)=C(N)OC3=C2C(=O)CCC3)c([N+](=O)[O-])cc1OC (stereo unspecified)	MazEF act 110
COc1cc(C2NC(=O)NC(c3ccccc3)=C2C(C)=O)ccc1OCC#N (stereo unspecified)	none
CCN=C1NN=C(c2cc(C)n(CCc3ccccc3)c2C)CS1	none
CCN(CC)C(=O)COc1ccc(C(C)=NNC(=O)c2ccccc2Br)cc1	none (no result: 3CLpro inhibitor, PrP UTR inh, DUSP3 inh, MazEF act, PrPC surface inh)
CC1CCN(C(=O)c2[nH]cnc2C(=O)NC(C)C(=O)OC(C)(C)C)CC1 (stereo unspecified)	none (no result: 3CLpro inhibitor, PrP UTR inh, DUSP3 inh, MazEF act, PrPC surface inh)
COc1ccccc1C(=O)Nc1sc2c(c1C#N)CCC2	MazEF act 80 (no result: PrPC surface inh)
NS(=O)(=O)c1ccc(CCNC(=O)c2cc(-c3ccc(Br)cc3)nc3ccccc23)cc1	none
C[C@@]12C(=O)OC(=O)[C@]1(C)C1CCC2O1	PrPC surface inh 41 (no result: 3CLpro inhibitor, DUSP3 inh, Mtb hypoxia rep)
Cc1ccc(NCc2nnc(SCC(N)=O)n2CC2CCCO2)c(C)c1 (stereo unspecified)	DUSP3 inh 53
Cc1cc2ncn(/N=C/c3ccc([N+](=O)[O-])o3)c2cc1C	DUSP3 inh 52 (no result: Mtb hypoxia rep)
O=C(O)CCC(=NNc1ccccc1[N+](=O)[O-])c1cccs1	none (no result: 3CLpro inhibitor, PrP UTR inh, DUSP3 inh, MazEF act, PrPC surface inh)
O=C(O)c1ccc(NS(=O)(=O)c2ccc(N3C(=O)CCC3=O)cc2)cc1	none
COc1ccc(N/C=C2\C(=O)CCc3c2oc2cc(Cl)c(O)c(Cl)c32)cc1	MazEF act 120
COc1ccc(-c2cc(NCc3ccccn3)n3ncnc3n2)cc1	none (no result: Mtb hypoxia rep)
COc1ccc(-c2cc(C#N)nc(N3CCN(c4ccccc4)CC3)n2)cc1	DUSP3 inh 53
COc1cc([N+](=O)[O-])ccc1-c1ccc(/C=N\n2cnnc2)o1	MazEF act 154 (no result: Mtb hypoxia rep)
CCNS(=O)(=O)c1ccc(CCC(=O)NC2CCCC2)cc1	none
Cc1cc(C(=O)N/N=C/c2ccc(-c3cccc(Cl)c3Cl)o2)n[nH]1	DUSP3 inh 51, MazEF act 51 (no result: Mtb hypoxia rep)
Cn1cnc(S(=O)(=O)N2CCN(c3cccc(C(F)(F)F)c3)CC2)c1	DUSP3 inh 50
O=C(C[n+]1cccc(C(=O)NN=Cc2cccc([N+](=O)[O-])c2)c1)c1ccccc1	none (no result: 3CLpro inhibitor, PrP UTR inh, DUSP3 inh, MazEF act, PrPC surface inh)

Bioassay records deposited in PubChem BioAssay by several laboratories.
